Here are results for 34 molecules from PubChem BioAssay (Tox21).

The structures appear in SMILES notation. Inconclusive results are not listed. Unmarked numbers belong to inactive results. Activity calls are given as the source filed them. The call rests on the fitted dose curve; in most records, active means well fitted curve in the direction sought with a large enough effect in the repeat runs; inconclusive means weak or mixed curves; inactive means no such curve, though single readings can be large; an effect the other way counts as inactive or inconclusive.
On the % scale 0 is the no-effect control and ±100 the full control effect.

One test can be described thus: qHTS RealTime-Glo MT Cell Viability Assay in HepG2 cells - 40 hour (AID 1224870). Further: nearly all actives have a fitted effect of over 50% in size. The following applies: RealTime-Glo luminescence; series mostly up to 76.8 µM; activity change, negative = cytotoxic: at the top concentration. In a few lines: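 HepG2 cells (600/well) mixed with RealTime-Glo MT reagent, settled 5 h at 37 C/5% CO2 before compound addition. Nonlytic NanoLuc luminescence from viable-cell prosubstrate reduction read repeatedly during 40 h treatment at 37 C.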
On to `CCS(=O)(=O)c1ccc(OC)c(C(=O)OC)c1`, for which the “activity change, negative = cytotoxic” value was 1.49% [at 35.3 µM].
Still for that read-out and setting: for `Brc1c(NC2=NCCN2)ccc2nccnc12` the value was -1.39% [at 35.3 µM]; for `COC(=O)CC(C)=O`, -5.85%.
Same read-out and setting: with `NC(=O)c1ccc(N)cc1` the figure was -0.413%.
For the molecule `Cc1cnc(NS(=O)(=O)c2ccc(N)cc2)nc1`, the “activity change, negative = cytotoxic” value is 0.466% [at 35.3 µM].
Take `COc1nc(N)nc2c1ncn2[C@@H]1O[C@H](CO)[C@@H](O)[C@@H]1O`: the “activity change, negative = cytotoxic” value is 1.96% [at 35.3 µM].
The same measure, in the same setting: with `CC(C)CNCC(C)C` the figure was 0.541%.
`O=C(c1ccccc1)C1CCCCC1`: the “activity change, negative = cytotoxic” value is 2.87%.
Consider `CN1CCCC1`, for which the “activity change, negative = cytotoxic” value was -1.56%.
Same read-out and setting: with `CC(C)(O)C(=O)c1ccccc1` the figure was -0.506%; with `COC(=O)c1ccc(C)cc1C1=NC(C)(C(C)C)C(=O)N1` (stereo not drawn), 0.31%.
On the same count and under the same terms, for `CCCCC(CC)COC(=O)c1ccccc1O` (stereo not drawn) the value was -0.322% [at 35.3 µM]; for `Nc1cc(=O)[nH]c(N)n1`, 3.91% [at 35.3 µM]; for `O=C(O)CCCc1ccccc1`, 1.01% [at 35.3 µM].
For `c1ccc([C@H]2CN3CCSC3=N2)cc1`, the “activity change, negative = cytotoxic” value is -3.96% [at 35.3 µM].
Take `CCOC(=O)CCC(C)=O`: the “activity change, negative = cytotoxic” value was 3.05%.
In the case of `COc1ccc2c(c1)CCCC2=O`, the “activity change, negative = cytotoxic” value is 2.07% [at 35.3 µM].
Still for that read-out and setting: with `C[C@H](NC(CCc1ccccc1)C(=O)O)C(=O)N1CCC[C@H]1C(=O)O` (stereo partly drawn) the figure was 0.362% [at 35.3 µM].
On the same count and under the same terms, for `CC(=O)OCC(=O)[C@@]1(O)CCC2C3CCC4=CC(=O)CC[C@]4(C)C3[C@@H](O)C[C@@]21C` (stereo partly drawn) the value was -1.04% [at 35.3 µM].
Still for that read-out and setting: for `C[C@](N)(Cc1ccc(O)cc1)C(=O)O` the value was 4.28% [at 6.97 µM].
For the molecule `COC(=O)NN`, the “activity change, negative = cytotoxic” value is 2.74%.
As to `CCCCCOC(=O)CCCCC`, the “activity change, negative = cytotoxic” value was 3.94%.
Consider `CCCCCCCCCCCCCC=O`, for which the activity change, negative = cytotoxic was -13.1% [at 6.97 µM].
On the same count and under the same terms, for `CC(=O)N(CC(O)CO)c1c(I)c(C(=O)NCCO)c(I)c(C(=O)NCC(O)CO)c1I` (stereo not drawn) the value was 0.142% [at 35.3 µM]; for `CN1CC(=O)NC1=N`, 1.1% [at 35.3 µM]; for `NC(=O)c1cn(Cc2c(F)cccc2F)nn1`, 2.4% [at 35.3 µM].
On the same count and under the same terms, for `Cc1[nH]c(=O)c(C#N)cc1-c1ccc2nccn2c1` the value was 0.221% [at 35.3 µM]; for `FC1(F)C(F)(F)C(F)(F)C2(F)C(F)(F)C(F)(F)C(F)(F)C(F)(F)C2(F)C1(F)F` (stereo not drawn), 0.779% [at 35.3 µM].
The same measure, in the same setting: with `C=C1CC[C@H]2C[C@@H]1C2(C)C` the figure was 0.441%; with `CN1C(=O)N(C)C(O)C1O` (stereo not drawn), -0.2%.
With `CCN(CC)CCOCCOC(=O)C1(c2ccccc2)CCCC1`, the “activity change, negative = cytotoxic” value was 0.548% [at 35.3 µM].
Same read-out and setting: for `CCC(C)C1CCCCC1=O` (stereo not drawn) the value was 0.299%.
Same read-out and setting: for `C=C[Si](OC(=C)C)(OC(=C)C)OC(=C)C` the value was 2.11%.
As to `CC(C)NC(=O)NC(C)C`, the “activity change, negative = cytotoxic” value was -0.145%.

The next test can be described thus: A CellTox Green Cytotoxicity Assay to monitor cytotoxicity in HEK293 cells - 40 hour (AID 1224871). Further: nearly all actives have a fitted effect of over 45% in size. Further: potency means the concentration at half of the fitted maximal effect. The following applies: CellTox Green fluorescence; series mostly up to 35.3 µM; cytotoxicity increase: at the top concentration. The procedure, abridged: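 Cells (HEK293, 600/well) and dye reagent are dispensed together. After 5 h at 37 C, 23 nL compound is pinned in. Plates stay at 37 C for 40 h with fluorescence read at 0h, 8h, 16h, 24h, 32h and 40h.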
For the molecule `CCS(=O)(=O)c1ccc(OC)c(C(=O)OC)c1`, the “cytotoxicity increase” value was -6.37%.
Take `Brc1c(NC2=NCCN2)ccc2nccnc12`: the “cytotoxicity increase” value was -16.2%.
On to `COC(=O)CC(C)=O`, for which the “cytotoxicity increase” value is 17.9% [at 76.8 µM].
In the case of `NC(=O)c1ccc(N)cc1`, the “cytotoxicity increase” value is -5.05% [at 76.8 µM].
As to `Cc1cnc(NS(=O)(=O)c2ccc(N)cc2)nc1`, the “cytotoxicity increase” value is -11.6%.
`COc1nc(N)nc2c1ncn2[C@@H]1O[C@H](CO)[C@@H](O)[C@@H]1O`: the “cytotoxicity increase” value is -10%.
On the same count and under the same terms, with `CC(C)CNCC(C)C` the figure was 18.1% [at 76.8 µM].
As to `O=C(c1ccccc1)C1CCCCC1`, the Potency was 24.5 µM (active).
As for `CN1CCCC1`, the “cytotoxicity increase” value was 15.7% [at 76.8 µM].
`CC(C)(O)C(=O)c1ccccc1`: the “cytotoxicity increase” value was 4.6% [at 76.8 µM].
With `COC(=O)c1ccc(C)cc1C1=NC(C)(C(C)C)C(=O)N1` (stereo not drawn), the “cytotoxicity increase” value is 12% [at 76.8 µM].
The same measure, in the same setting: for `CCCCC(CC)COC(=O)c1ccccc1O` (stereo not drawn) the value was -5.8%; for `Nc1cc(=O)[nH]c(N)n1`, -6.03%.
On the same count and under the same terms, for `O=C(O)CCCc1ccccc1` the value was -19.7%.
Still for that read-out and setting: with `c1ccc([C@H]2CN3CCSC3=N2)cc1` the figure was -14.4%; with `CCOC(=O)CCC(C)=O`, 13.9% [at 76.8 µM].
Take `COc1ccc2c(c1)CCCC2=O`: the “cytotoxicity increase” value is -4.36%.
For `C[C@H](NC(CCc1ccccc1)C(=O)O)C(=O)N1CCC[C@H]1C(=O)O` (stereo partly drawn), the “cytotoxicity increase” value is 5.61%.
Still for that read-out and setting: with `CC(=O)OCC(=O)[C@@]1(O)CCC2C3CCC4=CC(=O)CC[C@]4(C)C3[C@@H](O)C[C@@]21C` (stereo partly drawn) the figure was -27.6%; with `C[C@](N)(Cc1ccc(O)cc1)C(=O)O`, 1.26% [at 6.97 µM]; with `COC(=O)NN`, -0.692% [at 76.8 µM].
As for `CCCCCOC(=O)CCCCC`, the “cytotoxicity increase” value is -11.6% [at 76.8 µM].
Take `CCCCCCCCCCCCCC=O`: the cytotoxicity increase is 0.449% [at 6.97 µM].
Same read-out and setting: for `CC(=O)N(CC(O)CO)c1c(I)c(C(=O)NCCO)c(I)c(C(=O)NCC(O)CO)c1I` (stereo not drawn) the value was 5.38%.
With `CN1CC(=O)NC1=N`, the “cytotoxicity increase” value is 3.27%.
Still for that read-out and setting: with `NC(=O)c1cn(Cc2c(F)cccc2F)nn1` the figure was 3.3%; with `Cc1[nH]c(=O)c(C#N)cc1-c1ccc2nccn2c1`, 5.08%; with `FC1(F)C(F)(F)C(F)(F)C2(F)C(F)(F)C(F)(F)C(F)(F)C(F)(F)C2(F)C1(F)F` (stereo not drawn), -19.4%.
`C=C1CC[C@H]2C[C@@H]1C2(C)C`: the “cytotoxicity increase” value was 3.64% [at 76.8 µM].
In the case of `CN1C(=O)N(C)C(O)C1O` (stereo not drawn), the “cytotoxicity increase” value was -1.77% [at 76.8 µM].
For `CCN(CC)CCOCCOC(=O)C1(c2ccccc2)CCCC1`, the “cytotoxicity increase” value was 2.13%.
The same measure, in the same setting: for `CCC(C)C1CCCCC1=O` (stereo not drawn) the value was 0.841% [at 76.8 µM]; for `C=C[Si](OC(=C)C)(OC(=C)C)OC(=C)C`, 2.41% [at 76.8 µM].
Still for that read-out and setting: with `CC(C)NC(=O)NC(C)C` the figure was -7.9% [at 76.8 µM].
